This passage reports activity and activity, % sensitization results from PubChem BioAssay.

The structures appear in SMILES notation.

For assay [1], the target named is Tumor necrosis factor receptor superfamily member 10B (Homo sapiens) (UniProt O14763). Description: viability loss of caspase-8 NB7 cells with TRAIL – with/without TRAIL, luminescence panel, confirmation (AID 651596). The settings on record: NB7 neuroblastoma + caspase-8, TRAIL sensitization, NB7 Caspase-8, with TRAIL, mean of runs, at 10 µM, stronger effect = higher value.

Experiment in assay [2]: as above
Particulars: NB7 neuroblastoma + caspase-8, without TRAIL, NB7 Caspase-8, without TRAIL, mean of runs, at 10 µM.

Assay [3] addresses Tumor necrosis factor receptor superfamily member 10B (Homo sapiens) (UniProt O14763). Description: compound enhancement of TRAIL-induced cell killing – NB7 cells plus caspase-8, luminescence, panel, dose response (AID 652002). The settings on record: NB7 neuroblastoma +caspase-8, TRAIL sensitization, luminescence viability, NB7+Caspase-8, with TRAIL, run 1; at 12.5 µM (top of the series).

Assay [4] has the same target. Described as above. The settings on record: NB7 neuroblastoma +caspase-8, TRAIL sensitization, luminescence viability, NB7+Caspase-8, with TRAIL, run 2; at 12.5 µM (top of the series).
Experiment in assay [5]: as above
The settings on record: NB7 neuroblastoma +caspase-8, no TRAIL, compound-alone cytotoxicity counter-screen, luminescence viability, NB7+Caspase-8, run 1; at 12.5 µM (top of the series) unless noted. (The purpose of a counterscreen is to sort out artefacts and off-target activity.)

Experiment in assay [6]: as above
Particulars: NB7 neuroblastoma +caspase-8, no TRAIL, compound-alone cytotoxicity counter-screen, luminescence viability, NB7+Caspase-8, run 2; at 12.5 µM (top of the series) unless noted.

Sequence of Tumor necrosis factor receptor superfamily member 10B (Homo sapiens) (O14763 whole entry, looked up): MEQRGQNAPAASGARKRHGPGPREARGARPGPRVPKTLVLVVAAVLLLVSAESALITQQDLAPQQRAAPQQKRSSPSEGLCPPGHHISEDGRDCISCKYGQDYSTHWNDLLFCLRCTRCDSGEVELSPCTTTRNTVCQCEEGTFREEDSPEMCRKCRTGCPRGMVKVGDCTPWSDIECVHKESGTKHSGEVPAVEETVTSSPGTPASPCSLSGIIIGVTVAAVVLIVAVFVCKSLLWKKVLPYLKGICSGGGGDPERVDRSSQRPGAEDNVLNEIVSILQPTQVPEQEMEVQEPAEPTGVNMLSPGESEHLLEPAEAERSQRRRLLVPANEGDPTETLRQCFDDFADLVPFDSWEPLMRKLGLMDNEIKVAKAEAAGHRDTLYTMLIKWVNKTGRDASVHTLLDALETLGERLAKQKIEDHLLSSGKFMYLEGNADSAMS

In the case of `COc1ccc(-c2cc(C(=O)N/N=C/c3cccnc3)c3ccccc3n2)cc1`, the activity in assay [1] worked out at 45.5%; in assay [2] it was 40.8%. For the same compound, the activity, % sensitization turned out to be 22.7% in assay [3], 33.2% in assay [4], 21.2% in assay [5] and 40.4% in assay [6].

With `c1ccc(Nc2nnc(-c3cccnc3)s2)cc1`, the activity was found to be 57.6% in assay [1] and 40.5% in assay [2]. Besides, the activity, % sensitization in assay [3] was 46.2%; in assay [4], 42.2%; in assay [5], -5.23%; in assay [6], -13.3%.

On to `CC(C)C[C@H](NC(=O)c1nc[nH]c1C(=O)N[C@@H](CC(C)C)C(=O)OCc1ccccc1)C(=O)OCc1ccccc1`, for which the activity was 71.4% in assay [1] and 38.8% in assay [2]. In addition, the activity, % sensitization in assay [3] was -20.3%; in assay [4], 9.61%; in assay [5] it was 0.235%; in assay [6], -15.4%.

As to `CCOC(=O)c1cnc2c(-c3ccccc3)cnn2c1N`, the activity in assay [1] was found to be 62.2%; in assay [2], 54.7%. Moreover, the activity, % sensitization was 38.5% in assay [3], 22.1% in assay [4], 13.3% in assay [5] and 5.35% in assay [6].

For `CCOC(=O)C(=C1Nc2ccccc2N1)n1c(-c2cccnc2)nc2ccccc21`, the activity in assay [1] worked out at 55.9%; in assay [2], 52%. Also, the activity, % sensitization was 44.5% in assay [3], 36.8% in assay [4], -4.97% in assay [5] and 41.7% in assay [6].

For the compound `CCSc1ccc(-c2ccc(C)cc2)nn1`, the activity in assay [1] stood at 59.6%; in assay [2], 51.1%. For the same compound, the activity, % sensitization is 47.8% in assay [3], 52.9% in assay [4], 5.62% in assay [5] and 35.8% in assay [6].

For `O=c1[nH]c(=S)[nH]c2c1C(c1ccc(Cl)c(Cl)c1)OC(CCc1ccccc1)C2` (stereo unspecified), the activity in assay [1] came to 57.9%; in assay [2], 37.3%. Also, the activity, % sensitization in assay [3] was -9.52%; in assay [4], -15.8%; in assay [5], -5.58%; in assay [6] it was 14%.

On to `Cc1ccc(NC(=O)c2ccccc2O)cc1`, for which the activity came out at 61% in assay [1] and 48.8% in assay [2]. Further, the activity, % sensitization worked out at 28% in assay [3], 37.1% in assay [4], 29% in assay [5] and 31.3% in assay [6].

For the compound `COc1ccc(OCC(=O)N/N=C/C=C/c2ccccc2)cc1`, the activity was 59.4% in assay [1] and 45.4% in assay [2]. The activity, % sensitization amounted to 44.7% in assay [3], 46.1% in assay [4], 31.1% in assay [5] and 41.1% in assay [6].

As for `Cn1nnc(NC(=O)c2ccc(C(C)(C)C)cc2)n1`, the activity in assay [1] came to 58.1%; in assay [2], 51.8%. In addition, the activity, % sensitization is 47.5% in assay [3], 61.4% in assay [4], -4.98% in assay [5] and 39.7% in assay [6].

With `Cc1ccc2c(c1)-c1nc3ccccc3cc1C2=NC1CCCCC1`, the activity in assay [1] stood at 49.6%; in assay [2], 41.6%. Also, the activity, % sensitization in assay [3] was 26.1%; in assay [4] it was 46.1%; in assay [5], 4.61%; in assay [6], -9.3%.

Regarding `CC(C)C(=O)Nc1ccc(NC(=O)c2ccccn2)cn1`, the activity in assay [1] came out at 53.6%; in assay [2], 53%. For the same compound, the activity, % sensitization in assay [3] was 34.7%; in assay [4], 36.7%; in assay [5], 8.97%; in assay [6] it was 37.8%.

On to `Cc1ccc(S(=O)(=O)Nc2ccccc2C(=O)Nc2nc(-c3ccc(F)cc3)cs2)cc1`, for which the activity in assay [1] came out at 56.5%; in assay [2] it was 51.6%. The activity, % sensitization in assay [3] stood at 32%; in assay [4], 39.6%; in assay [5], 24.6%; in assay [6], 40.4%.

For `CC1(C)N=C(N)N=C(N)N1c1ccc(Oc2ccc(Cl)cc2)c(Cl)c1`, the activity in assay [1] was 57.3%; in assay [2] it was 51%. Further, the activity, % sensitization turned out to be 50.2% in assay [3], 62.6% in assay [4], 60.3% in assay [5] and 68.3% [at 6.25 µM] in assay [6].

As for `CCOc1ccc(-c2cc(C(=O)N3CCC(C)CC3)c3ccccc3n2)cc1`, the activity in assay [1] came to 53.4%; in assay [2] it was 47.2%. In addition, the activity, % sensitization is 23.7% in assay [3], 31.6% in assay [4], -3.22% in assay [5] and -9.62% in assay [6].

As to `Cc1cc(-c2ccccc2)nc(Nc2nc3c(C)cccc3c(=O)[nH]2)n1`, the activity worked out at 59.1% in assay [1] and 38% in assay [2]. The activity, % sensitization in assay [3] was found to be 41.7%; in assay [4], 10.5%; in assay [5], 22.2%; in assay [6], 5.22%.

For the compound `Cc1cc2nc(-c3ccc(SCC(=O)Nc4nccs4)nc3)[nH]c2cc1C`, the activity in assay [1] is 58%; in assay [2], 46.6%. In addition, the activity, % sensitization was 5.16% in assay [3], 48.9% in assay [4], -17.8% in assay [5] and 0.327% in assay [6].

In the case of `Cc1onc(-c2c(Cl)cccc2Cl)c1C(=O)ONC(=O)c1ccccc1`, the figures for the activity in assay [1] and in assay [2] were 72.9% and 30.8%, respectively. The activity, % sensitization is 1.55% in assay [3], -5.77% in assay [4], -2.95% in assay [5] and -9.25% in assay [6].

For the compound `Cc1nn(-c2ccccc2)c2nc(N)c(C#N)c(-c3ccc(F)cc3)c12`, the values for the activity in assay [1] and in assay [2] were 61.9% and 46.8%, respectively. Moreover, the activity, % sensitization is -8.21% in assay [3], 4.3% in assay [4], 6.23% in assay [5] and 37.2% in assay [6].

For `CCOc1ccc2nc(NC(=O)c3cccc(-c4cc5ccccc5oc4=O)c3)sc2c1`, the results for the activity in assay [1] and in assay [2] were 56.2% and 31.1%, respectively. Besides, the activity, % sensitization in assay [3] was -26.2%; in assay [4], -15.7%; in assay [5], -20.2%; in assay [6], -25.4%.

On to `CC1(C)N=C(N)N=C(N)N1c1ccc(CCCCc2ccccc2)cc1`, for which the activity in assay [1] was 53.6%; in assay [2], 54.3%. Further, the activity, % sensitization in assay [3] was determined as 58.2%; in assay [4], 52.2%; in assay [5] it was 1.29%; in assay [6], 66.9%.

For `O=C(Nc1ccc(Br)cc1F)c1ccc2c(c1)OCCO2`, the activity in assay [1] is 56.6%; in assay [2], 43%. Moreover, the activity, % sensitization in assay [3] worked out at 35.1%; in assay [4], 39.5%; in assay [5], 7.23%; in assay [6], 34.6%.

As for `O=C1CCCc2nc(N3CCc4ccccc43)ncc21`, the figures for the activity in assay [1] and in assay [2] were 45.5% and 25.6%, respectively. The activity, % sensitization is 22.4% in assay [3], -9.35% in assay [4], 0.829% in assay [5] and -3.85% in assay [6].

As for `COC(=O)c1ccc(/C=C/c2nc3ccccc3c(=O)[nH]2)cc1`, the activity in assay [1] worked out at 60.9%; in assay [2] it was 52.2%. In addition, the activity, % sensitization in assay [3] is -15.3%; in assay [4] it was -22.1%; in assay [5] it was 2.64%; in assay [6], -17.7%.

Take `O=C(Oc1c(CN2CCOCC2)cc(Cl)c2cccnc12)c1cccs1`: the activity in assay [1] came to 53.1%; in assay [2], 53.5%. Moreover, the activity, % sensitization is 24.4% in assay [3], 44.5% in assay [4], 8.65% in assay [5] and -4.1% in assay [6].

For `Cc1cc2nc3ccc(N(C)C)cc3nc2cc1N`, the activity stood at 52.4% in assay [1] and 32.9% in assay [2]. Besides, the activity, % sensitization in assay [3] was 38.9%; in assay [4], 39.1%; in assay [5], 24.2%; in assay [6] it was 12.1%.
